Test results from PubChem BioAssay (NCATS).
Values without a mark were called inactive. Inconclusive results are not listed. Entries that show only a call come without a potency. The source made the active and inactive calls. Unless noted, the call rests on the fitted dose curve; in most records, active means well fitted curve in the direction sought with a large enough effect; inconclusive means small, poorly fitted or top-dose-only effect, or another doubt; inactive means no such curve, though single readings can be large; an effect the other way counts as inactive or inconclusive.

Legend:
[1] = molecular target: Cytochrome P450 1A2 (Homo sapiens) (UniProt P05177); assay: p450-cyp1a2 (AID 410; calls by dose curve; further: potency means the concentration at half of the fitted maximal effect)
Cytochrome P450 1A2 (Homo sapiens), sequence (P05177 whole entry, looked up): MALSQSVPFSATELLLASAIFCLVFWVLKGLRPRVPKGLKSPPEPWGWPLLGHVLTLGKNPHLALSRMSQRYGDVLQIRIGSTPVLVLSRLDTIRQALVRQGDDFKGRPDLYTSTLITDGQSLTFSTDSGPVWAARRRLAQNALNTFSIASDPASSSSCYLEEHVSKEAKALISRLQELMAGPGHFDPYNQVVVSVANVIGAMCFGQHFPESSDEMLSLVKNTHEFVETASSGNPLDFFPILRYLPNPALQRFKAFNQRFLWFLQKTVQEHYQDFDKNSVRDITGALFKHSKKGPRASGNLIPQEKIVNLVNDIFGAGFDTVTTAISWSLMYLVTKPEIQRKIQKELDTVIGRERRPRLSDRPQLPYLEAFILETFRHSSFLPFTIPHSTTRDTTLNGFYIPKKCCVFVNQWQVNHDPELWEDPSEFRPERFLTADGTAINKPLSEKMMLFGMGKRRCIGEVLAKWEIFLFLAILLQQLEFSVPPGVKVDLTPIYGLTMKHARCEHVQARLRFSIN
How it was run: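 Inhibition was calculated relative to 57 uM furafylline (full inhibition). The reaction used human CYP1A2 at 20nM with Luciferin-ME at its Km, 100uM, driven by an NADPH-regenerating system for 60 min at room temperature.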

[2] = molecular target: Glucocorticoid receptor (Homo sapiens) (UniProt P04150); assay: GR-GFP Redistribution (AID 450;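 active means compounds whose dose series gives a full or clear partial fitted curve of increased nuclear translocation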; further: potency means the concentration at half of the fitted maximal effect); conditions: U2OS GR-GFP nuclear translocation, laser cytometry, 2 h
Glucocorticoid receptor (Homo sapiens), sequence (P04150 whole entry, looked up, the tested form may be a part): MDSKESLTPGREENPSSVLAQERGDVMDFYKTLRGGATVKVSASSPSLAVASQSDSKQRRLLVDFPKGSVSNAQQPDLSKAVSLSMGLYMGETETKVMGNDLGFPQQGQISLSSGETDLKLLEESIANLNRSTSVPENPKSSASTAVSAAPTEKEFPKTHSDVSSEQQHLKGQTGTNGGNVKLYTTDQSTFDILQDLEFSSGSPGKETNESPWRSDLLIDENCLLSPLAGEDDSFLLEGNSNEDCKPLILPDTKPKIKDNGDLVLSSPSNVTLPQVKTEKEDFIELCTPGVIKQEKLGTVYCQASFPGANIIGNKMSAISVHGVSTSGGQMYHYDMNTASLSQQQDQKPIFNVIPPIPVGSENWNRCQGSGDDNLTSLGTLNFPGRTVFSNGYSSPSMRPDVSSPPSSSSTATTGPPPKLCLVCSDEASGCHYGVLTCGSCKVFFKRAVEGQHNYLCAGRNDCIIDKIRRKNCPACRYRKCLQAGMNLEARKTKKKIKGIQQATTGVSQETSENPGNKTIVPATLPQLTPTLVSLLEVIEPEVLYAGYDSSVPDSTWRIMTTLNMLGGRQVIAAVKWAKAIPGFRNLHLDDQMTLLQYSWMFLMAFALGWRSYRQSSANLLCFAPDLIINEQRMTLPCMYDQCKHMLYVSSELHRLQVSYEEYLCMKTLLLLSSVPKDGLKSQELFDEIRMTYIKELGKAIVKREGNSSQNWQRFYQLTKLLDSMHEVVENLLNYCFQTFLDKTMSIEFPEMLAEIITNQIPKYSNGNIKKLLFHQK

[3] = molecular target: Glucocorticoid receptor (Homo sapiens) (UniProt P04150); assay: GR-EFC Redistribution (AID 451; calls by dose curve; further: potency means the concentration at half of the fitted maximal effect); conditions: CHO-K1 GR-EFC translocation, beta-gal luminescence, 2 h
How it was run: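 CHO-K1 cells stably expressing nuclear-localized β-gal enzyme acceptor and GR fused C-terminally to the enzyme donor fragment; ligand-driven nuclear translocation restores β-gal by complementation. Compounds titrated up to 46 uM final, 2 h at 37 °C; luminescence read.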

[4] = molecular target: Mitogen-activated protein kinase 10 (Mus musculus) (UniProt Q61831); assay: JNK3 AlphaScreen Assay (AID 530; active means well fitted curve in either direction with a large enough effect, not every such curve was filed as active;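 further: kinase came from lysate of stimulated human HepG2 cells; signal reports phosphorylation of biotinylated GST-cJun 1-79 at Ser73 with 10 µM ATP; series mostly up to about 57 µM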)
How it was run: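 JNK3 came from HepG2 lysates pre-activated with IL-1beta and TNF-alpha and phosphorylated biotinylated GST-cJun (1-79) at 10 uM ATP, pH 7.6, room temperature. Compounds were titrated. AlphaScreen signal used anti-phospho-cJun (Ser73) antibody.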

[5] = molecular target: 3',5'-cyclic-AMP phosphodiesterase 4B (Homo sapiens) (UniProt Q07343); assay: qHTS Assay for Inhibitors of PDE-IV (AID 607; active means well fitted activation curve with a large enough effect in the main read-out, with a control signal flat, not every such curve was filed as active)
3',5'-cyclic-AMP phosphodiesterase 4B (Homo sapiens), sequence (Q07343 whole entry, looked up): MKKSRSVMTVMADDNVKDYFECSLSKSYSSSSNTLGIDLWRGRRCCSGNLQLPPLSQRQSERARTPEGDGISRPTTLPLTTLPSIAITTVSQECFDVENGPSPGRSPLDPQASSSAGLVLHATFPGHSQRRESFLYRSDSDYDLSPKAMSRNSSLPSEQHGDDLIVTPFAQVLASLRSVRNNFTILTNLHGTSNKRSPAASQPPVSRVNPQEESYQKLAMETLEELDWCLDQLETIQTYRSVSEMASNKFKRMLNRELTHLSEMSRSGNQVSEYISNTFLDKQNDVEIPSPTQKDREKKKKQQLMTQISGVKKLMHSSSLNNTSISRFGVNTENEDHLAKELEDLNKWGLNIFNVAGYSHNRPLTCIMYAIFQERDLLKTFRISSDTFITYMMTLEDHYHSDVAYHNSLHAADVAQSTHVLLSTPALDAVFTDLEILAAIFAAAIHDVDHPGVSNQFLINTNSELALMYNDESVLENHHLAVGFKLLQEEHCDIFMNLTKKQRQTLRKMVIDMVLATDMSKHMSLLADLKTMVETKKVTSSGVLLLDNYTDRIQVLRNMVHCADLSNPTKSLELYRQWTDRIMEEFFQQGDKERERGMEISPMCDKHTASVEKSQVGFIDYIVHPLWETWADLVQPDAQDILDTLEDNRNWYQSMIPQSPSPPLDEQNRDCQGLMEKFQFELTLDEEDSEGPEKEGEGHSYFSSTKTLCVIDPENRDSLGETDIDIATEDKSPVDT
How it was run: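 The readout is membrane depolarisation from a cAMP-sensing CNG channel, detected with a potential dye at ex 535/em 590. Cells were HEK293-derived (endogenous PDE-IV) at 1000 cells/well, titrated up to 22.9 uM final.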

[6] = molecular target: Cytochrome P450 3A4 (Homo sapiens) (UniProt P08684); assay: qHTS Assay for Activators of Cytochrome P450 3A4 (AID 885); further: nearly all actives have a fitted effect of over 65% in size
Cytochrome P450 3A4 (Homo sapiens), sequence (P08684 whole entry, looked up): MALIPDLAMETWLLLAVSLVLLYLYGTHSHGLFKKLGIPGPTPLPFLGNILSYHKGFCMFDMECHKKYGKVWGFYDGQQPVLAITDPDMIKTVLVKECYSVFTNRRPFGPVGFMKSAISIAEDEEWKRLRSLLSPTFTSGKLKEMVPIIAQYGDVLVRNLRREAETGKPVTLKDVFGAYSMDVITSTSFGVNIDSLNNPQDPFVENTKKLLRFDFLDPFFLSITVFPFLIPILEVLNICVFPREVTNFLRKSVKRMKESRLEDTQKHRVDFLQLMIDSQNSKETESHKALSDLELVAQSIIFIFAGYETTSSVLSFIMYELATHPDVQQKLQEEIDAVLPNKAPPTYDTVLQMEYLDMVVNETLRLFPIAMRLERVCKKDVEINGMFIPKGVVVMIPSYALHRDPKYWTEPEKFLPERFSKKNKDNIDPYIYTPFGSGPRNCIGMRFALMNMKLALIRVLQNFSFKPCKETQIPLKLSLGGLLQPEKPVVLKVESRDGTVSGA
How it was run: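 Steps: enzyme/substrate mix dispensed; compound added, 10 min RT; NADPH regeneration solution added, 60 min RT; luciferin detection buffer stops reaction; 20 min later luminescence measured.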

[7] = molecular target: Ubiquitin carboxyl-terminal hydrolase 1 (Homo sapiens) (UniProt O94782); assay: Inhibitors of USP1/UAF1: Pilot qHTS (AID 504865);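 further: rhodamine fluorescence freed from ubiquitin-rhodamine substrate followed over time; top concentration of the series differs between compounds; nearly all actives have a fitted effect of over 35% in size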
Ubiquitin carboxyl-terminal hydrolase 1 (Homo sapiens), sequence (O94782 whole entry, looked up): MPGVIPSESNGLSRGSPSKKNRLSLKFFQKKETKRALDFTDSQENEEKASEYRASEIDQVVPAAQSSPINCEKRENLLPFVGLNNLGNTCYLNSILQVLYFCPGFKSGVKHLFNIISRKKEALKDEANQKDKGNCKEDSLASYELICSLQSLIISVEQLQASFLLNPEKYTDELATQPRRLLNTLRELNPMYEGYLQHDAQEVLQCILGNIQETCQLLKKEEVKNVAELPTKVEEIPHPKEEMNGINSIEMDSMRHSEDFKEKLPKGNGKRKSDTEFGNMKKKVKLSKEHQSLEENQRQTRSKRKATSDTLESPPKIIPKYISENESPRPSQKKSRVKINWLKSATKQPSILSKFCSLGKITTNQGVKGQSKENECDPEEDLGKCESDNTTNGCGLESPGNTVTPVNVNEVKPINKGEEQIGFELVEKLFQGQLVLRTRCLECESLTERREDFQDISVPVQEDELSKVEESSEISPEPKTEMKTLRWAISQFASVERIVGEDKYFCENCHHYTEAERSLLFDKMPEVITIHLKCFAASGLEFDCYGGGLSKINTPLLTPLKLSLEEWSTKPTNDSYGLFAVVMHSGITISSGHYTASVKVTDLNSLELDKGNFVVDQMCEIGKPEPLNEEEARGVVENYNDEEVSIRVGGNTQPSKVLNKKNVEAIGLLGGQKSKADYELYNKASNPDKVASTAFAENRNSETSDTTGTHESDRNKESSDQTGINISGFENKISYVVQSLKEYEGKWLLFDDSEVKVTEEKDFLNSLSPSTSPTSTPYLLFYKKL
How it was run: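 USP1/UAF1 complex at 1 nM preincubated 15 min at room temperature with compound, then Ub-Rho substrate added at 150 nM final. Fluorescence (480/540 nm) read kinetically in 50 mM HEPES pH 7.8, 0.5 mM EDTA, 1 mM TCEP, 0.1 mg/ml BSA, 0.01% Tween-20.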

[8] = molecular target: DNA dC->dU-editing enzyme APOBEC-3G (Homo sapiens) (UniProt Q9HC16); assay: qHTS for inhibitors of Vif-A3G interactions: Validation (AID 588379)
DNA dC->dU-editing enzyme APOBEC-3G (Homo sapiens), sequence (Q9HC16 whole entry, looked up): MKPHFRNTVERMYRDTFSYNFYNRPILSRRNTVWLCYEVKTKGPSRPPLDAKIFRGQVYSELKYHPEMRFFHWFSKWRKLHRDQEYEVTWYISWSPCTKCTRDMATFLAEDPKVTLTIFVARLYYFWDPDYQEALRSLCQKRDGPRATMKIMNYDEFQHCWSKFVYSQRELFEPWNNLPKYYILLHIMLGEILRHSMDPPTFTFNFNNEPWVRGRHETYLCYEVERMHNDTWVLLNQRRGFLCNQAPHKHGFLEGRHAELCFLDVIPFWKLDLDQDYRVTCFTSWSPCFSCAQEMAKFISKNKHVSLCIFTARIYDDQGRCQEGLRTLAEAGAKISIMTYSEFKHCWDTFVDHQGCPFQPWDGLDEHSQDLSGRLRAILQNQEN
How it was run: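 HeLa cells stably expressing Vif and A3G-eYFP, 700 cells/well, incubated overnight at 37 deg C, then exposed to compound overnight at 37 deg C. Inhibition of Vif-mediated degradation read as increased yellow fluorescence (Ex 488/Em 500-530) by laser-scanning cytometry.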

[9] = system: Zika virus NS2B-NS3 protease; assay: Primary screen GU AMC qHTS for Zika virus inhibitors (AID 1347154); further: nearly all actives have a fitted effect of over 70% in size
How it was run: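 Unlinked Zika NS2B hydrophilic domain/NS3 protease domain noncovalent complex (25 nM final) in 10 mM Tris-HCl pH 8.0, 0.01% Tween 20, with AMC peptide substrate. Fluorescence (ex 340, em 450 nm) change over 15 min, room temperature; percent inhibition fitted to 4-parameter Hill equation.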

[10] = Primary qHTS for small molecule stabilizers of the endoplasmic reticulum resident proteome: Secreted ER Calcium Modulated Protein (SERCaMP) assay (AID 1508630)
How it was run: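 GLuc-SERCaMP-expressing SH-SY5Y cells, pretreated 16 h with compound, are challenged with thapsigargin to empty ER calcium stores; after 4 h, coelenterazine is added directly to the medium and luminescence is imaged.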

[11] = molecular target: Cytochrome P450 2C9 (Homo sapiens) (UniProt P11712); assay: qHTS Assay for Inhibitors and Substrates of Cytochrome P450 2C9 (AID 883); further: potency means the concentration at half of the fitted maximal effect; nearly all actives have a fitted effect of over 60% in size
Cytochrome P450 2C9 (Homo sapiens), sequence (P11712 whole entry, looked up): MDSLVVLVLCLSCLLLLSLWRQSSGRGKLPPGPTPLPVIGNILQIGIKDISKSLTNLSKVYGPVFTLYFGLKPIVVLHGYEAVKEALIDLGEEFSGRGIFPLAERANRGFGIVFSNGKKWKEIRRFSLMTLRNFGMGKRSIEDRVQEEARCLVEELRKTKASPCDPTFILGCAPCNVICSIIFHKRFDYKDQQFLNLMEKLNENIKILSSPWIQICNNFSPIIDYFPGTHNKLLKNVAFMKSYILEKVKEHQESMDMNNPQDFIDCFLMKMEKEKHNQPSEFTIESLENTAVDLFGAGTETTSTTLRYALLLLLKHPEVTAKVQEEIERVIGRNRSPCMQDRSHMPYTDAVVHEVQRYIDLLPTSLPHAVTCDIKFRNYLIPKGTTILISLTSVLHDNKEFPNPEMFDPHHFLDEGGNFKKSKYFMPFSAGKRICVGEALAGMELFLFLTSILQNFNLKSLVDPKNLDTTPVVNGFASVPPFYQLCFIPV
How it was run: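 Human CYP2C9 (10nM) hydroxylated Luciferin-H (100uM, at its KM) to luciferin in 25mM KPO4. Compound was preincubated 10 min at 37C, then NADPH regeneration started a 60 min reaction at 37C. Luminescence was read after detection reagent, normalized to 57uM sulphaphenazole.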

[12] = molecular target: Cytochrome P450 3A4 (Homo sapiens) (UniProt P08684); assay: qHTS Assay for Inhibitors and Substrates of Cytochrome P450 3A4 (AID 884); further: potency means the concentration at half of the fitted maximal effect; nearly all actives have a fitted effect of over 50% in size
How it was run: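 20 nM human CYP3A4 with 25 uM Luciferin-PPXE (at KM) in 200 mM KPO4, preincubated 10 min with compound; NADPH regeneration started a 60 min RT reaction. Luciferin detected by luminescence, normalized to 57 uM ketoconazole as full inhibition.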

[13] = molecular target: Cytochrome P450 2C19 (Homo sapiens) (UniProt P33261); assay: qHTS Assay for Inhibitors and Substrates of Cytochrome P450 2C19 (AID 899); further: potency means the concentration at half of the fitted maximal effect; nearly all actives have a fitted effect of over 60% in size
Cytochrome P450 2C19 (Homo sapiens), sequence (P33261 whole entry, looked up): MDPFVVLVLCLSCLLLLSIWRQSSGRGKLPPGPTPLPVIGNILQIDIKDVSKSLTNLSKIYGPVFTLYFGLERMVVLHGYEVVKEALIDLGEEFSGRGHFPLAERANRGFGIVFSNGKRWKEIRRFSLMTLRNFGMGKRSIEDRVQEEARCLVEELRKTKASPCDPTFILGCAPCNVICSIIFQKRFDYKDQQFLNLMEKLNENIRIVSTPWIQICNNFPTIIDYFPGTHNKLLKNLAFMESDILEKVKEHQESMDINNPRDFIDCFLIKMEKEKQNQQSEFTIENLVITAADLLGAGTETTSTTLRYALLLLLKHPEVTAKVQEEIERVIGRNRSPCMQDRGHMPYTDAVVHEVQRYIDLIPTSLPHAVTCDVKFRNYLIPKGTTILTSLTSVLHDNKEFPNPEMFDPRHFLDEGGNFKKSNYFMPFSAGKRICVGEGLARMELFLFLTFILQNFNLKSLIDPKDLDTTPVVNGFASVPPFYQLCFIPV
How it was run: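 Human CYP2C19 (5nM) with Luciferin-H EGE at 10uM (its KM) in 50mM KPO4 was preincubated with compound for 10 min at 37C. NADPH regeneration started a 60 min 37C reaction. Luciferin was read by luminescence, normalized to 57uM ketoconazole.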

| Compound | Potency [1] | Potency [2] | Potency [3] | Potency [4] | Potency [5] | Potency [6] | Potency [7] | Potency [8] | Potency [9] | Potency [10] | Potency [11] | Potency [12] | Potency [13] |
| --- | --- | --- | --- | --- | --- | --- | --- | --- | --- | --- | --- | --- | --- |
| COCCNC(=O)COc1ccc(OCCNC[C@@H](O)COc2ccccc2)cc1 | inactive | > 46 µM | > 46 µM | inactive | inactive | inactive | inactive | inactive | inactive | inactive | – | – | – |
| C[C@@H](CCCCC(=O)Nc1ccc(C(F)(F)F)cc1)NCCc1cnc[nH]1 | inactive | > 46 µM | > 46 µM | inactive | inactive | inactive | inactive | inactive | inactive | inactive | 7.94 µM (active) | 5.01 µM (active) | – |
| CNCCCCCCCCSc1nc(C(C)C)ccc1C(=O)c1cccs1 | 31.6 µM (active) | > 46 µM | > 46 µM | inactive | – | inactive | – | – | inactive | inactive | – | 2.51 µM (active) | – |
| C[C@](O)(C(=O)Nc1ccc(S(=O)(=O)c2ccccc2)cc1)C(F)(F)F | 39.8 µM (active) | > 46 µM | > 46 µM | inactive | – | inactive | inactive | inactive | inactive | inactive | – | – | – |
| CS(=O)(=O)c1ccc(-c2cc(Br)sc2-c2ccc(F)cc2)cc1 | 0.398 µM (active) | > 46 µM | > 46 µM | inactive | – | inactive | – | inactive | inactive | inactive | 0.794 µM (active) | – | – |
| CN1Cc2c(C(=O)OC(C)(C)C)ncn2-c2ccsc2C1=O | 15.8 µM (active) | > 46 µM | > 46 µM | inactive | – | – | inactive | inactive | inactive | inactive | 5.01 µM (active) | – | 1.26 µM (active) |
| NCCCCCCCCCCNS(=O)(=O)c1cccc2c(Cl)cccc12 | 15.8 µM (active) | > 46 µM | > 46 µM | inactive | – | inactive | – | inactive | inactive | inactive | 0.0501 µM (active) | 2.51 µM (active) | 0.0794 µM (active) |
| CCOC(=O)C1=C(N)Oc2ccc(Br)cc2[C@@H]1[C@@H](C#N)C(=O)OCC | 0.251 µM (active) | > 46 µM | > 46 µM | inactive | inactive | – | – | inactive | inactive | inactive | – | – | – |
